The campaign covered roughly 5,500 compounds. About 2,000 (36%) were called active. Another 18% or so got no clear call; they are omitted. This is one part of the list. Unmarked numbers belong to inactive results. Rule as the data show it: active = normalized growth mostly below about 0.91 (no sharp cut-off); inconclusive = no clear call, values can overlap the other calls; inactive = mostly above about 0.92.
Experiment: chemical genetic growth profiling, strain panel (AID 1159580);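 also: tested at 20 µM; growth read once vehicle control cultures reached saturation at 30 °C; 1 = growth at the plate median or of vehicle wells; lower values mean less growth of the strain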
Conditions: growth OD

Compound: CC(C)c1c(O)ccc2c1CCC1C(C)(C)CCC[C@]21C (some centres not stated)
- normalized growth (S. cerevisiae deletion strains, locus YJR066W, strain TOR1, stronger effect = lower value): 0.709 (active)
- normalized growth (S. cerevisiae deletion strains, locus YKL009W, strain mrt4, stronger effect = lower value): 0.822 (active)
- normalized growth (S. cerevisiae deletion strains, locus YKL068W, stronger effect = lower value): 1.03
- normalized growth (S. cerevisiae deletion strains, locus YKL085W, strain MDH1 (second series), stronger effect = lower value): 0.358 (active)
- normalized growth (S. cerevisiae deletion strains, locus YKL085W, strain MDH1, stronger effect = lower value): 0.358 (active)
- normalized growth (S. cerevisiae deletion strains, locus YKL160W, strain elf1, stronger effect = lower value): 0.729 (active)
- normalized growth (S. cerevisiae deletion strains, locus YKL190W, strain CNB1, stronger effect = lower value): 0.0594 (active)
- normalized growth (S. cerevisiae deletion strains, locus YKR001C, strain vps1, stronger effect = lower value): 0.0785 (active)
- normalized growth (S. cerevisiae deletion strains, locus YKR026C, strain gcn3, stronger effect = lower value): 0.993
- normalized growth (S. cerevisiae deletion strains, locus YKR091W, strain srl3, stronger effect = lower value): 0.78 (active)
- normalized growth (S. cerevisiae deletion strains, locus YLL001W, strain dnm1, stronger effect = lower value): 0.819 (active)
- normalized growth (S. cerevisiae deletion strains, locus YLL026W, stronger effect = lower value): 0.263 (active)
- normalized growth (S. cerevisiae deletion strains, locus YLL041C, strain sdh2, stronger effect = lower value): 0.55 (active)
- normalized growth (S. cerevisiae deletion strains, locus YLR027C, strain aat2, stronger effect = lower value): 0.254 (active)
- normalized growth (S. cerevisiae deletion strains, locus YLR039C, strain RIC1, stronger effect = lower value): 0.127 (active)
- normalized growth (S. cerevisiae deletion strains, locus YLR058C, strain SHM2, stronger effect = lower value): 0.104 (active)
- normalized growth (S. cerevisiae deletion strains, locus YLR102C, strain apc9, stronger effect = lower value): 0.214 (active)
- normalized growth (S. cerevisiae deletion strains, locus YLR113W, strain HOG1, stronger effect = lower value): 0.3 (active)
- normalized growth (S. cerevisiae deletion strains, locus YLR221C, strain rsa3, stronger effect = lower value): 0.337 (active)
- normalized growth (S. cerevisiae deletion strains, locus YLR258W, strain gsy2, stronger effect = lower value): 0.343 (active)
- normalized growth (S. cerevisiae deletion strains, locus YLR262C, strain YPT6 (second series), stronger effect = lower value): 0.146 (active)
- normalized growth (S. cerevisiae deletion strains, locus YLR268W, strain sec22, stronger effect = lower value): 0.191 (active)
- normalized growth (S. cerevisiae deletion strains, locus YLR320W, strain mms22, stronger effect = lower value): 0.22 (active)
- normalized growth (S. cerevisiae deletion strains, locus YLR342W, strain FKS1 (second series), stronger effect = lower value): 0.139 (active)
- normalized growth (S. cerevisiae deletion strains, locus YLR342W, strain FKS1, stronger effect = lower value): 0.43 (active)
- normalized growth (S. cerevisiae deletion strains, locus YLR357W, strain rsc2, stronger effect = lower value): 1.14
- normalized growth (S. cerevisiae deletion strains, locus YLR370C, strain arc18, stronger effect = lower value): 1.06
- normalized growth (S. cerevisiae deletion strains, locus YLR371W, strain rom2, stronger effect = lower value): 0.186 (active)
- normalized growth (S. cerevisiae deletion strains, locus YLR384C, strain iki3, stronger effect = lower value): 1.01
- normalized growth (S. cerevisiae deletion strains, locus YLR418C, strain cdc73, stronger effect = lower value): 0.125 (active)
- normalized growth (S. cerevisiae deletion strains, locus YML016C, strain PPZ1, stronger effect = lower value): 0.438 (active)
- normalized growth (S. cerevisiae deletion strains, locus YML032C, strain rad52, stronger effect = lower value): 0.315 (active)
- normalized growth (S. cerevisiae deletion strains, locus YML120C, strain ndi1, stronger effect = lower value): 0.235 (active)
- normalized growth (S. cerevisiae deletion strains, locus YML124C, strain tub3, stronger effect = lower value): 0.241 (active)
- normalized growth (S. cerevisiae deletion strains, locus YMR058W, strain fet3, stronger effect = lower value): 0.968
- normalized growth (S. cerevisiae deletion strains, locus YMR078C, strain ctf18, stronger effect = lower value): 0.211 (active)
- normalized growth (S. cerevisiae deletion strains, locus YMR125W, strain sto1, stronger effect = lower value): 0.928
- normalized growth (S. cerevisiae deletion strains, locus YMR129W, stronger effect = lower value): 0.692 (active)
- normalized growth (S. cerevisiae deletion strains, locus YMR205C, strain PFK2, stronger effect = lower value): 0.305 (active)
- normalized growth (S. cerevisiae deletion strains, locus YMR223W, strain ubp8, stronger effect = lower value): 0.21 (active)
- normalized growth (S. cerevisiae deletion strains, locus YMR231W, strain pep5, stronger effect = lower value): 0.93
- normalized growth (S. cerevisiae deletion strains, locus YMR307W, strain GAS1, stronger effect = lower value): 0.179 (active)
- normalized growth (S. cerevisiae deletion strains, locus YNL067W, strain RPL9B, stronger effect = lower value): 0.279 (active)
- normalized growth (S. cerevisiae deletion strains, locus YNL071W, strain lat1, stronger effect = lower value): 0.13 (active)
- normalized growth (S. cerevisiae deletion strains, locus YNL128W, strain TEP1, stronger effect = lower value): 0.205 (active)
- normalized growth (S. cerevisiae deletion strains, locus YNL183C, strain NPR1, stronger effect = lower value): 0.627 (active)
- normalized growth (S. cerevisiae deletion strains, locus YNL209W, strain ssb2, stronger effect = lower value): 0.689 (active)
- normalized growth (S. cerevisiae deletion strains, locus YNL233W, strain BNI4, stronger effect = lower value): 0.0951 (active)
- normalized growth (S. cerevisiae deletion strains, locus YNL248C, strain rpa49, stronger effect = lower value): 0.989
- normalized growth (S. cerevisiae deletion strains, locus YNL250W, strain rad50, stronger effect = lower value): 0.786 (active)
- normalized growth (S. cerevisiae deletion strains, locus YNL271C, strain bni1, stronger effect = lower value): 0.74 (active)
- normalized growth (S. cerevisiae deletion strains, locus YNL298W, strain CLA4, stronger effect = lower value): 0.636 (active)
- normalized growth (S. cerevisiae deletion strains, locus YNL307C, strain MCK1, stronger effect = lower value): 0.0705 (active)
- normalized growth (S. cerevisiae deletion strains, locus YNL322C, strain KRE1 (second series), stronger effect = lower value): 1.03
- normalized growth (S. cerevisiae deletion strains, locus YNL322C, strain KRE1, stronger effect = lower value): 0.0898 (active)
- normalized growth (S. cerevisiae deletion strains, locus YNR049C, strain mso1, stronger effect = lower value): 0.994
- normalized growth (S. cerevisiae deletion strains, locus YNR052C, strain pop2, stronger effect = lower value): 0.313 (active)
- normalized growth (S. cerevisiae deletion strains, locus YOL006C, strain TOP1, stronger effect = lower value): 0.227 (active)
- normalized growth (S. cerevisiae deletion strains, locus YOL012C, strain htz1): 0.469
- normalized growth (S. cerevisiae deletion strains, locus YOL147C, strain pex11, stronger effect = lower value): 0.131 (active)
- normalized growth (S. cerevisiae deletion strains, locus YOR001W, strain rrp6, stronger effect = lower value): 0.556 (active)
- normalized growth (S. cerevisiae deletion strains, locus YOR061W, strain CKA2, stronger effect = lower value): 0.173 (active)
- normalized growth (S. cerevisiae deletion strains, locus YOR069W, strain VPS5, stronger effect = lower value): 0.372 (active)
- normalized growth (S. cerevisiae deletion strains, locus YOR070C, strain gyp1, stronger effect = lower value): 0.157 (active)
- normalized growth (S. cerevisiae deletion strains, locus YOR080W, strain dia2, stronger effect = lower value): 0.685 (active)
- normalized growth (S. cerevisiae deletion strains, locus YOR083W, strain WHI5, stronger effect = lower value): 0.424 (active)
- normalized growth (S. cerevisiae deletion strains, locus YOR106W, strain vam3, stronger effect = lower value): 0.274 (active)
- normalized growth (S. cerevisiae deletion strains, locus YOR136W, strain idh2, stronger effect = lower value): 0.287 (active)
- normalized growth (S. cerevisiae deletion strains, locus YOR144C, strain elg1, stronger effect = lower value): 0.295 (active)
- normalized growth (S. cerevisiae deletion strains, locus YOR184W, strain ser1, stronger effect = lower value): 0.134 (active)
- normalized growth (S. cerevisiae deletion strains, locus YOR231W, strain MKK1, stronger effect = lower value): 0.366 (active)
- normalized growth (S. cerevisiae deletion strains, locus YOR265W, strain rbl2, stronger effect = lower value): 0.31 (active)
- normalized growth (S. cerevisiae deletion strains, locus YOR270C, strain vph1, stronger effect = lower value): 0.632 (active)
- normalized growth (S. cerevisiae deletion strains, locus YOR290C, strain snf2, stronger effect = lower value): 0.712 (active)
- normalized growth (S. cerevisiae deletion strains, locus YOR316C, strain cot1, stronger effect = lower value): 0.263 (active)
- normalized growth (S. cerevisiae deletion strains, locus YPL051W, strain arl3, stronger effect = lower value): 0.322 (active)
- normalized growth (S. cerevisiae deletion strains, locus YPL078C, strain atp4, stronger effect = lower value): 0.925
- normalized growth (S. cerevisiae deletion strains, locus YPL106C, strain sse1, stronger effect = lower value): 0.815 (active)
- normalized growth (S. cerevisiae deletion strains, locus YPL240C, strain hsp82, stronger effect = lower value): 0.29 (active)
- normalized growth (S. cerevisiae deletion strains, locus YPL241C, strain CIN2, stronger effect = lower value): 0.166 (active)
- normalized growth (S. cerevisiae deletion strains, locus YPL256C, strain CLN2, stronger effect = lower value): 0.521 (active)
- normalized growth (S. cerevisiae deletion strains, locus YPR119W, strain clb2, stronger effect = lower value): 0.187 (active)
- normalized growth (S. cerevisiae deletion strains, locus YPR141C, strain kar3, stronger effect = lower value): 1.01
- normalized growth (S. cerevisiae deletion strains, locus YPR163C, strain tif3, stronger effect = lower value): 0.187 (active)
- normalized growth (S. cerevisiae deletion strains, locus YPR167C, strain met16, stronger effect = lower value): 0.139 (active)
- normalized growth (S. cerevisiae deletion strains, strain wtn01, stronger effect = lower value): 0.132 (active)
- normalized growth (S. cerevisiae strains, strain wild type, stronger effect = lower value): 0.0726 (active)
